Experimental data published in the supplement of paper PMC3334620.
The full ranking holds about 33,000 sequences; the median of “E-score (-0.5 to 0.5)” is about -0.015, and the highest 2% start at about 0.3. What follows is part of a selection rich in the highest values, with near analogues and random picks from the rest.

Biological target: T1, Abf1 (UniProt P14164)
T1 sequence: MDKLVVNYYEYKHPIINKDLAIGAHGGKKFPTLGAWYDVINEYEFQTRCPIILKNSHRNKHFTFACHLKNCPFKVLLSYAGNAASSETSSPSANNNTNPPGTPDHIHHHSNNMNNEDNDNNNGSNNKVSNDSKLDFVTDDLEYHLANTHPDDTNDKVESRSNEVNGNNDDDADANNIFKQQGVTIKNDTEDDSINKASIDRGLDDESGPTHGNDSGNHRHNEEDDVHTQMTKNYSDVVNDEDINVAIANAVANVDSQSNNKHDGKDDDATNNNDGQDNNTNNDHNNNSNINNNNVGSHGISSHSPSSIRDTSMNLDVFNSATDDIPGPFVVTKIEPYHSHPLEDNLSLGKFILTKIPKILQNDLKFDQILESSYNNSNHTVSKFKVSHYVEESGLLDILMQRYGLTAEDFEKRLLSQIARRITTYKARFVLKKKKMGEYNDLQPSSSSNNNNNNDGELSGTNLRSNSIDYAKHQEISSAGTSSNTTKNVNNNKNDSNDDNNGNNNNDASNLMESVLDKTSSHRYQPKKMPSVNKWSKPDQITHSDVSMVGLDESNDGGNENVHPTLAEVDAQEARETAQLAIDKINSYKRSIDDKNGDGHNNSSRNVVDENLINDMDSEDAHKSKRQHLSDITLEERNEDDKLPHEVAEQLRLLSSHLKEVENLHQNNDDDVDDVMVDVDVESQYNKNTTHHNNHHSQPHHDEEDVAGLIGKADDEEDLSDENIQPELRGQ
Test: PBM E-score (8-mer binding enrichment) (E-score (-0.5 to 0.5)); higher = stronger / more preferred TF binding
Conditions: protein concentration: 200 nM; construct: GST-full length
Protocol: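 Universal 'all 10-mer' protein binding microarrays (Agilent AMADID 015681) probed with GST-tagged S. cerevisiae TFs (full-length or DBD) made by in vitro transcription/translation (PURExpress), about 100-200 nM. Bound TF was detected with fluorescent anti-GST. Each ungapped 8-mer (which stands for itself and its reverse complement) is scored by the PBM enrichment score (E-score), a modified Wilcoxon-Mann-Whitney statistic from -0.5 to +0.5, computed with the Universal PBM Analysis Suite. Scale: above 0.35 generally sequence-specific binding.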

Row | Sequence | PBM E-score
1 | ATACGGAC | 0.142
2 | CCGGGTGA | 0.12
3 | AGTTGAGG | -0.116
4 | AAGGATGC | -0.213
5 | GTGTCGGA | 0.0611
6 | TCTCGAGA | 0.302
7 | CCAGCACA | -0.0686
8 | CATTTGAG | 0.0534
9 | ATGCTAAA | 0.0969
10 | GAAACTTC | 0.0521
11 | AGATCAAG | 0.112
12 | GGTGATTA | 0.242
13 | AAATCAAT | 0.142
14 | TACCAAAA | 0.0276
15 | ATCCACAC | -0.103
16 | GCCGTCAC | 0.0578
17 | TCATATCA | 0.315
18 | AAGCTCTC | -0.125
19 | ATTGACAA | 0.0759
20 | GGGGGCCA | -0.462
21 | AGTATGAC | 0.186
22 | CTATCGTC | 0.252
23 | ATGATCAT | 0.387

Row | Sequence | PBM E-score
24 | CTATCACC | 0.226
25 | CAGCAGGA | -0.0545
26 | AAATGATC | 0.228
27 | CACAAAAG | -0.0552
28 | TCGTGCAA | 0.361
29 | GCGAAGAA | 0.148
30 | CCGATACC | -0.101
31 | CCGATATA | 0.0343
32 | AGACGTTG | 0.109
33 | TAATACGA | 0.337
34 | AGTGGCAG | -0.0869
35 | GCCGACGA | 0.176
36 | ATACTTGA | -0.0426
37 | AGATGACT | -0.0855
38 | ATATCACG | 0.401
39 | ATGGGGAA | -0.104
40 | CGTATATA | 0.357
41 | AGAAGACT | -0.0993
42 | AACTCCTG | -0.177
43 | CGAGGGAC | -0.189
44 | CGTTCGAC | 0.122
45 | CCGCGCAC | -0.209
46 | ATCACTGG | 0.332

Row | Sequence | PBM E-score
47 | ACGGCGAC | 0.224
48 | ATATCATA | 0.33
49 | GTCCTCAC | 0.0512
50 | ACGCACGT | 0.105
51 | CGTCACTA | 0.374
52 | CGGTACGA | 0.291
53 | CCTTTTAA | 0.0637
54 | GTTGATCA | 0.298
55 | GAACACAA | -0.0576
56 | AATAAGCG | -0.0622
57 | ATATCGCA | 0.144
58 | AAGGGATA | 0.0355
59 | GCGGTTTA | -0.161
60 | CGTAATAC | 0.303
61 | GCCTACGA | 0.239
62 | AAATCGTG | 0.192
63 | GATGACAC | 0.337
64 | AGGATCAT | 0.0179
65 | GCAGGTAC | -0.221
66 | ACGTCTAA | 0.196
67 | CGGTGAAA | 0.186
68 | ACTGACGA | 0.305
69 | CATTATCG | 0.0198

Row | Sequence | PBM E-score
70 | AGGTTATC | 0.0463
71 | TCATGAAA | 0.00026
72 | CGGGATGA | 0.0791
73 | GGTATAAC | 0.0343
74 | ATCAGGGA | -0.0561
75 | AGCGATAG | 0.0445
76 | ACGAACGG | 0.312
77 | ATGATGCC | 0.0807
78 | ACCCAGAA | -0.0336
79 | AGCGGTAC | -0.161
80 | AAATACGT | 0.039
81 | GTACGTAC | -0.0114
82 | ATCGTCAA | 0.342
83 | CCTTGGTC | -0.302
84 | CATCATCA | 0.254
85 | ACTCGAGA | -0.0317
86 | ATGGACTC | -0.134
87 | GGACATAA | -0.032
88 | ATTATGCG | 0.303
89 | AGGACAAT | 0.125
90 | GCGTCACA | 0.02
91 | ACTGGAGA | -0.174
92 | ATCTACGA | 0.233

Row | Sequence | PBM E-score
93 | ATGATACG | 0.305
94 | AGTCGAAT | -0.178
95 | AAGTGAGA | 0.0815
96 | AATAACGA | 0.325
97 | GAATGAAC | -0.112
98 | GCTGATGA | 0.199
99 | TGGTGACA | 0.357
100 | CGGGCGGA | -0.157
101 | CATCGTGC | 0.314
102 | CAGTACAA | 0.0284
103 | AGATAAGA | 0.194
104 | ATACGGCG | 0.384
105 | TCGGCGAA | 0.00757
106 | GATGATAA | 0.36
107 | AAGGCGGC | -0.00603
108 | CGACGATA | 0.373
109 | TCCGTAGA | 0.143
110 | GCTCGTGA | 0.0759
111 | ATAACGAG | 0.24
112 | ACCCTCGA | -0.17
113 | GAAGCTGA | -0.0959
